# NS1 inh – qHTS Assay for Inhibitors of Influenza NS1 Protein Function; hit rate 0.4% among 270,000; Potency, µM (highest dose often 46.1 µM), for inactives: at the top dose activity, positive = more growth; calls by dose curve; note: potency is the fitted concentration of half-maximal effect; actives are rising curves; nearly all actives have a fitted effect of over 50% in size
#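 In this qHTS, NS1 from influenza A is expressed in budding yeast, where it slows growth. Cells are switched from glucose to 2% galactose medium (pH 6.0, -URA), treated with compound, and growth recovery is read at OD600.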
# AmpC no deterg – qHTS Inhibitors of AmpC Beta-Lactamase (assay without detergent); AmpC nitrocefin hydrolysis, absorbance 480 nm, 0.0001% Triton; Potency, µM (doses to about 57.1 µM), without a hit: top-dose activity change, negative = inhibition, most hits filed as inhibitors; hit rate 0.52% among 330,000; AID 485341, 2010;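 note: potency is the fitted concentration of half-maximal effect; plate controls were no compound for no effect and no enzyme for full effect; nearly all actives have a fitted effect of over 20% in size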
# Target sequence (P00811 whole entry, looked up): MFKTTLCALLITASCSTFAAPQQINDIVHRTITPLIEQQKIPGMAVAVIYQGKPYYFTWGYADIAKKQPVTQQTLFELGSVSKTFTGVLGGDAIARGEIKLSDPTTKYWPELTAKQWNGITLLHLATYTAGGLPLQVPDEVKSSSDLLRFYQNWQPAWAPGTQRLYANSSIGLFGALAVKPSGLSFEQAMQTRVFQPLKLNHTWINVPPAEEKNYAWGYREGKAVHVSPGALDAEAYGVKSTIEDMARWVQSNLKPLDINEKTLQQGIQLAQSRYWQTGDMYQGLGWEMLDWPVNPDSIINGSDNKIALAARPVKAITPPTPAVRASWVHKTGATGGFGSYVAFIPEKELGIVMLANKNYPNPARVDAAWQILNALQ
#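 20 mM phosphate pH 7.0 + 0.01% (detergent screen) or 0.0001% Triton X-100; 5.3 nM AmpC reagent; cpd preinc 15 min RT; nitrocefin (800 uM stock) to start; A480 q20 s × 4 min; Activity was normalised to no-enzyme and no-compound control wells.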
# CHX counter – Cycloheximide Counterscreen for Small Molecule Inhibitors of Shiga Toxin; cell reporter, cycloheximide protein synthesis inhibition counterscreen; max response, %; AID 2314, 2010; hit rate 12% among 300,000; in the data active = max response mostly above about 13%, no sharp cut-off; inactive = mostly below about 14%; note: read at 38.3 µM for the half of the compounds with a filed dose; 0% is about no effect
# Shiga inhibitor – A qHTS for Small Molecule Inhibitors of Shiga Toxin | hit rate 9.2% among 290,000 | Vero cells, Shiga toxin protein synthesis inhibition reporter | AID 2315, 2010 | inhibition, % at 38.7 µM; in the data active = inhibition mostly above about 28%, no sharp cut-off; inactive = mostly below about 43%; note: 0% is about no effect
# AmpC detergent – qHTS Inhibitors of AmpC Beta-Lactamase (assay with detergent) | AID 485294, 2010 | hit rate 0.041% among 370,000 | P00811 | Potency, µM (top dose mostly 114 µM), without a hit: top-dose activity change, negative = inhibition, most hits filed as inhibitors | AmpC hydrolysis of nitrocefin, absorbance 480 nm, 0.01% Triton;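 note: potency is the fitted concentration of half-maximal effect; 0% = no-compound wells and -100% = no-enzyme wells; nearly all actives have a fitted effect of over 25% in size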
#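 20 mM phosphate pH 7.0 + 0.01% (detergent screen) or 0.0001% Triton X-100; 5.3 nM AmpC reagent; cpd preinc 15 min RT; nitrocefin (800 uM stock) to start; A480 q20 s × 4 min; Activity was normalised to no-enzyme and no-compound control wells.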
# An asterisk follows results filed as active; ? = inconclusive; . = not tested or not shown. Shown is part of a subset that was picked to be rich in hits. Unless noted, calls come from the whole dose curve; as a rule, active = well fitted curve in the direction sought with a large enough effect; inconclusive = small, poorly fitted or top-dose-only effect, or another doubt; inactive = no such curve, though single readings can be large; an effect the other way counts as inactive or inconclusive.
SMILES,NS1 inh,AmpC no deterg,CHX counter,Shiga inhibitor,AmpC detergent
COCCCNC(=O)c1cc(-c2cccnc2)nc2ccc(S(=O)(=O)N3CCC(C)CC3)cc12,.,.,.,.,2%
COc1cc(Nc2ccc(S(N)(=O)=O)cc2)c([N+](=O)[O-])nc1[N+](=O)[O-],4%,-15%,-3,.,-12%
COc1ccc(N=N/C(=C\O)C(=O)c2cccs2)cc1,.,-34%,39*,58*,?
CCOc1nc(-c2ccc(OC)cc2)ccc1-c1noc(-c2cccnc2)n1,-1%,.,.,.,.
Cc1cccc(N2CCN(C3(c4ccccc4)C(=O)c4ccccc4C3=O)CC2C)c1 (stereo not given),.,.,.,.,2%
NS(=O)(=O)c1ccc(CCNC(=O)COC(=O)Cc2c(F)cccc2Cl)cc1,5%,-10%,-1,17,2%
CCCn1c2ccccc2c2cnn(CC(=O)NCc3cc(OC)ccc3OC)c(=O)c21,.,.,.,.,-5%
O=C(CSc1nc2cc(Cl)ccc2o1)N1CCOCC1,-47%,-11%,8,6,?
Cc1ccc(NC(=O)c2ccc(CSc3ccccn3)cc2)c(O)c1,-4%,-45%,10,27,-4%
CCOC(=O)C1CCN(C(=O)CSc2ccccc2Cl)CC1,8%,15%,6,-5,2%
Cc1ccc(NCC(=O)c2ccccc2)cc1Cl,-16%,0.32µM*,24*,102*,-4%
CCCCCCCC(=O)Nc1cc(C(=O)NCCC)ccc1N1CCC2(CC1)CC(c1ccccc1)=NO2,12%,-18%,1,-3,-8%
CCc1ccc(C2C(C(=O)Nc3ccccc3C)=C(C)Nc3nc(SCc4cccc(OC)c4)nn32)cc1 (stereo not given),.,.,.,.,9%
CN(Cc1ccccc1)C(=O)Cc1ccccc1,8%,0%,-1,-3,?
COc1ccc(C=C2C(=O)c3ccccc3C2=O)cc1O,.,-50%,38*,115*,8%
CCC(=O)Oc1ccc(C(=O)Nc2ccc([N+](=O)[O-])cc2)cc1,3%,-44%,40*,102*,-10%
CCCCOC(=O)n1c(=O)oc2ccccc21,-11%,-23%,26*,44,-7%
CN1CCC[C@H]1c1cccnc1,3%,-17%,.,.,-13%
CC(c1ccccn1)N(C)C(=O)c1ccc2nc(Cc3ccccc3F)oc2c1 (stereo not given),-15%,83%,53*,72*,3%
O=S(=O)(NCC1CCCO1)c1ccc(-c2ccc(Cl)cc2)cc1 (stereo not given),.,17%,17*,20,-11%
COc1ccc(C(=O)Nc2ccccc2C(=O)NC(Cc2ccc(O)cc2)C(=O)NNC(=O)c2ccccc2Cl)cc1 (stereo not given),?,-11%,12*,4,-2%
CCn1cc(/C=N/NC(=O)c2ccc3c(c2)OCO3)cn1,-23%,-2%,35*,24,?
COCCNC(=S)N(CCc1c(C)[nH]c2ccc(OC)cc12)Cc1cccnc1,2%,-4%,11,17,-5%
COc1ccc2c(CC(=O)Nc3ncc(C)s3)coc2c1,.,-19%,33*,86*,5%
O=C(COc1ccc(F)cc1)Nc1ccc2c(c1)OCCO2,-33%,-32%,44*,70*,3%
SMILES,NS1 inh,AmpC no deterg,CHX counter,Shiga inhibitor,AmpC detergent
O=C(Nc1ccccc1Cl)c1ccn[nH]1,-6%,-14%,20*,110,8%
CCOc1ccc(NC(=O)CN2CCN(C3CCCCC3)C(=O)C2=O)cc1,.,.,.,.,-5%
O=C(OC(c1ccccc1)c1nccc2ccccc12)c1cccc([N+](=O)[O-])c1 (stereo not given),14%,3%,32*,35,?
CC1CCc2c(C(=O)NCc3ccccn3)csc2C1 (stereo not given),-1%,1%,65*,161*,?
O=C(NCc1ccccc1)c1ccc(-c2ccc(F)cc2)o1,-1%,-17%,25*,59*,0%
C#CCN(C(=O)c1ccc(OC2CCN(Cc3ccccn3)CC2)cc1)C1CCCCC1,-1%,122%,-2,-6,-1%
Cc1sc2nc(-c3cccs3)oc(=O)c2c1C,-4%,-3%,43*,136*,2%
COc1ccccc1N1C(=O)CC(N(O)c2ccccc2)C1=O (stereo not given),1%,-12%,-1,2,-2%
O=C(NCc1ccc(F)cc1)c1ccc(CSCc2cccc(Cl)c2)o1,.,.,.,.,0%
Cc1ccc(NC(=S)NCCc2cnc[nH]2)cc1C,2%,-10%,-2,-8,-7%
Cc1ccc(-n2nc(C)c3c2OC(N)=C(C#N)C3c2ccc(C)o2)cc1 (stereo not given),-2%,-24%,48*,92*,-9%
COc1ccc(C2C(C#N)=C(N)Oc3c2sc2nc(C)cc(C)c32)cc1 (stereo not given),2%,-13%,1,-1,-5%
CSc1nc2c(cnn2-c2ccccc2)c(=O)n1N,4%,-22%,28*,91*,2%
CCOC(=O)c1c(N)n(-c2ccccc2CC)c2nc3ccccc3nc12,.,.,.,.,9%
O=C(c1cc(F)ccc1F)C1CCCN(C(=O)c2ccc3nccnc3c2)C1 (stereo not given),-20%,16%,22*,31*,-1%
O=C(Nc1ccc2c(c1)OCO2)c1cc(-c2cccc(O)c2)on1,-3%,?,48*,111*,-13%
COc1ccc(C(=O)c2sc(Nc3ccccc3F)nc2N)cc1,-35%,-55%,41*,86*,-14%
CC(=O)N/N=c1\sc2ccccc2n1C,.,4%,1,29,?
COC(=O)C(C)CCCC(C)CCCC(C)CCCC(C)C (stereo not given),.,.,-7,-6,.
CCOC(=O)c1c(NC(C)=O)c2c3c(sc2n1Cc1cc(C)ccc1C)CCCC3,.,.,.,.,15%
CCOC(=O)c1cccc(NC(=O)CCn2nc(C)c3c(C)n(-c4ccccc4)nc3c2=O)c1,.,.,.,.,19%
Cc1cc(Nc2ccccc2)nn1C(=O)c1ccccc1,-191%,-23%,1,8,-7%
CCOC(=O)C1(Cc2ccccc2C)CCCN(Cc2cc(OC)c(O)c(OC)c2)C1 (stereo not given),8%,61%,13*,38*,7%
COCCN1CCN(C(=O)c2ccc3nc(Cc4ccc(OC)c(OC)c4)oc3c2)CC1,16%,77%,10,14,4%
COc1ccc(NC(=O)Nc2nc3c(s2)CCCC3)cc1,-17%,-24%,19*,16,-1%
CC(=O)Nc1ccc2nc(NC(=O)COc3ccccc3Cl)sc2c1,.,-40%,26*,43*,4%
CCOC(=O)/C=C1\SCC(=O)N1CC(=O)NC(C)c1ccccc1 (stereo not given),11%,-22%,-3,2,-5%
Cc1cccc(C)c1NC(=O)CN(C)S(=O)(=O)c1ccc2c(c1)n(C)c(=O)c(=O)n2C,.,.,.,.,0%
Cc1nnc(SCC(=O)NC(=O)Nc2ccc3c(c2)OCCO3)n1N,-2%,-1%,39*,50*,-7%
